# Compound activity (PubChem)
# This is a sample that favours compounds with a hit; in the whole collection about 2.5% have one here.
# ASK1 primary = ASK1 kinase inhibitors, primary screen, biochemical, AlphaScreen. Mitogen-activated protein kinase kinase kinase 5 (Homo sapiens), Q99683. AlphaScreen MKK6 phosphorylation by ASK1, luminescence. AID 1159602, 2016. 0.99% of 22,000 active. inhibition, % at 7.44 µM; in the data active = inhibition above about 35%;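 note: 0% = median of compound wells and 100% = no enzyme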
# ULK1 primary = ULK1 kinase inhibitors, primary screen, biochemical, AlphaScreen. AlphaScreen Atg13 phosphorylation by ULK1, luminescence. inhibition, % at 5.96 µM. 1.9% of 30,000 active; in the data active = inhibition above about 43%;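 note: 0% = median of compound wells and 100% = no enzyme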
# Target sequence (O75385 whole entry, looked up): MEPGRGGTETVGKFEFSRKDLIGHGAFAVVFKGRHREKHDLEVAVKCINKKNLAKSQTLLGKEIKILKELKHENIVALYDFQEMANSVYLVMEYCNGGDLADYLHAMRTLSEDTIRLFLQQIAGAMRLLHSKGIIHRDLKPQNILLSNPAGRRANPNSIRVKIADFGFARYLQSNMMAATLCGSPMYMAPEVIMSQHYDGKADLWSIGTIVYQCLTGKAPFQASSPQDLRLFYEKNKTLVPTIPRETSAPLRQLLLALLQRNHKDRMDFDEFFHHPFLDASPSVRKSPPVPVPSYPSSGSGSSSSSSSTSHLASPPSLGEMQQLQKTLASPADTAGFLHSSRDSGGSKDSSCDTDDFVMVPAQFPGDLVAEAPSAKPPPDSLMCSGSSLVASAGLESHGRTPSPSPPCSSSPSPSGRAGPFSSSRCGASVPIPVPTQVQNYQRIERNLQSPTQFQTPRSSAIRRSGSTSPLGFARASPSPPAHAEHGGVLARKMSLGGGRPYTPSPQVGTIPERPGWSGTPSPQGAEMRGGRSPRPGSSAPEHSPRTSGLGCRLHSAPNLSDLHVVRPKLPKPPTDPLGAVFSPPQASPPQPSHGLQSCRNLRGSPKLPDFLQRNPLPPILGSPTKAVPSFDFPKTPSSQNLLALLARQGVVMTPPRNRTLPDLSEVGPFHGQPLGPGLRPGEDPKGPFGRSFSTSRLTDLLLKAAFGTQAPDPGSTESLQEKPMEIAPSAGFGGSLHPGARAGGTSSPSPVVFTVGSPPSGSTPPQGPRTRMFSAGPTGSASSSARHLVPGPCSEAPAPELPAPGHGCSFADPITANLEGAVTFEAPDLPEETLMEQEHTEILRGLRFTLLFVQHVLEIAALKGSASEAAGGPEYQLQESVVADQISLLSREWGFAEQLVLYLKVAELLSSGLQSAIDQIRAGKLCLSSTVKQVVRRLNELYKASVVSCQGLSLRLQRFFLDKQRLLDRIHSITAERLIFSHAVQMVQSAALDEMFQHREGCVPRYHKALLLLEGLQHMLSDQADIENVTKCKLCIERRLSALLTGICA
# AlphaScreen intf = AlphaScreen signal interference by compounds, dose response, artefact control for ASK1 inhibitor project, biochemical, TruHits beads | shares compounds with ASK1 primary | IC50, µM | signal interference counterscreen | AID 1159604, 2016 | 20% of 220 active;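 active = IC50 of 10 µM or lower in the counterscreen; inactive = IC50 above 10 µM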;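 note: loss of AlphaScreen light from TruHits beads alone with no ASK1 enzyme present; potency of signal reduction so a low IC50 flags an assay artifact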
# Starred values were filed as active, the others as inactive; i = inactive; / = no result shown; ! = repeats disagree.
SMILES,ASK1 primary,ULK1 primary,AlphaScreen intf
Cn1cnc(-c2ccccc2Nc2nc(Nc3ccc(N4CCOCC4)cc3)ncc2Cl)n1,11,-11,/
CNC(=O)c1ccccc1Nc1nc(Nc2ccc(-n3cnc(N4CCOCC4)n3)cc2)ncc1Cl,-27,36,/
COc1cc(NC(=O)c2cccc(-n3cc(NC(=O)Nc4ccccc4)cn3)c2)cc(OC)c1OC,5,-33,/
COc1cc(N2CCOCC2)ccc1Nc1cc(Nc2cccc3c2C(=O)N(C)C3)c(C(F)(F)F)cn1,-1,16,/
CC(C)n1c(Nc2cccc(N(C)C)c2)nc2c(Nc3ccccc3)ncnc21,18,7,/
CC(C)n1cnc2c(Nc3ccc4c(c3)OCO4)nc(N3CCC(N4CCOCC4)CC3)nc21,10,23,/
c1cc(Nc2nccc(Nc3ccc(N4CCOCC4)cc3)n2)ccn1,10,28,/
CCN(CC)c1nc(Nc2ccc(N3CCOCC3)cc2)nc(N2CCN(Cc3ccc4c(c3)OCO4)CC2)n1,43*,8,>19
COc1cc(Nc2ncc(C(=O)NCCCN3CCCC3=O)s2)cc(OC)c1OC,-8,5,/
CC(=O)Nc1ccc(Nc2cc(Nc3ccncn3)nc(N)n2)cc1,4,5,/
COc1cc(NC(=O)c2cncc(-c3ccc(C(=O)NC4CC4)cc3)c2)cc(OC)c1OC,2,7,/
Cc1nc(C)n(-c2ccc(Nc3ncc(Br)c(-c4cnn(C)c4)n3)cc2)n1,-93,87*,/
CCCNc1nc(NCCN2CCOCC2)nc2cc(OC)c(OC)cc12,0,10,/
Cc1ncn(-c2ccc(Nc3ncc4cccc(Nc5ccccc5)c4n3)cc2)n1,33,-7,/
COc1ccc2c(c1)CC(C(=O)Nc1ccc(-c3cn[nH]c3)cc1OCCN(Cc1ccccc1)Cc1ccccc1)CO2 (stereo unspecified),41*,12,>19
Cc1cc(NCc2cccc(C(F)(F)F)c2)nc(Nc2ccc(N3CCOCC3)cc2)n1,40*!,-9,4.6*
COc1ccc2c(c1)CC(c1nc(N3CCOCC3)c3ccc(-c4ccncc4)cc3n1)CO2 (stereo unspecified),-9,2,/
O=C(NC1CC1)c1ccc(-c2nc(NCc3cccnc3)c3ncn(Cc4ccc(C(F)(F)F)cc4)c3n2)cc1,-29,-4,/
CCN(CC)c1nc(Nc2ccc3c(c2)OCO3)nc(N2CCC(N3CCOCC3)CC2)n1,39*,-10,>20
Cn1nccc1Nc1nccc(Nc2ccccc2)n1,-4,-6,/
CN(C)c1cccc(Nc2nc(NCCc3ccc(O)cc3)c3ncn(Cc4ccc(C(F)(F)F)cc4)c3n2)c1,37*,32,>19
c1ccc(CCn2nc(-c3ccnc(Nc4ccc(N5CCOCC5)cc4)c3)cc2Nc2ccccc2)cc1,56*,-13,>19
COc1cc(Nc2nc(N3CCc4ccccc4C3)nc3c2ncn3C(C)C)cc(OC)c1OC,40*,-2,>20
CCCNc1ccnc(Nc2ccc3ncccc3c2)n1,1,6,/
O=C(Nc1ccc2[nH]ncc2c1)c1cc(O[C@H]2CCN(Cc3ccccc3)C2)ccn1,19,-14,/
